Results filed as inconclusive are left out. Where a call stands in place of a potency, no number is given. Calls of active or inactive are those of the source. Calls come from the whole dose curve; as a rule, active = well fitted inhibition curve with a large enough effect; inconclusive = small, poorly fitted or top-dose-only effect; inactive = flat fitted curve, though single readings scatter. *1 amine or outer side, *2 acyl side, *3 side chain or, on linkers, in order; H or OH if unused. Where a SMILES comes first, the peptide text is derived from it. Bridges are numbered along the chain shown (N, C = ends). [ ]: non-standard residue; d: D form. The star is where a group is joined. pTerphenylCO(4''-OnC5H11) = CCCCCOc1ccc(-c2ccc(-c3ccc(C(=O)*)cc3)cc2)cc1; Orn(4R-OH,5R-OH) = O=C([C@H](C[C@@H](O)[C@@H](O)N[*:3])N[*:1])[*:2]; hTyr(3S-OH,4S-OH) = N[C@H](C(=O)O)[C@H](O)[C@@H](O)c1ccc(O)cc1; Pro(3S-OH,4S-Me) = C[C@H]1CN[C@H](C(=O)O)[C@H]1O; Hyp = O=C(O)[C@@H]1C[C@@H](O)CN1
Target: Calcium and integrin-binding protein 1 (Homo sapiens) (UniProt Q99828)
Sequence (Q99828 whole entry, looked up): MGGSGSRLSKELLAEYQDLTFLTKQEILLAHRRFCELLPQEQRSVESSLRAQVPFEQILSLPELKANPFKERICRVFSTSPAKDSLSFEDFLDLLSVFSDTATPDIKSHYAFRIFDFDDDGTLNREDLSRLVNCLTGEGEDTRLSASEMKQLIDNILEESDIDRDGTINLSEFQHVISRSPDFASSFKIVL
Assay: Primary qHTS for Identification of Calcium Integrin Binding Protein 1 (CIB1) Competitor (AID 1508620);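 note: GST tagged CIB1 binding a fluorescein labelled alphaIIb integrin peptide tracer; top concentration of the series differs between compounds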
Settings: CIB1-GST / FITC-alphaIIb peptide fluorescence polarization; series mostly up to 114 µM
Outline: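 CIB1-GST (1 uM final) and compound incubated 15 min at room temperature before adding FITC-alphaIIb peptide tracer (100 nM final). Competition for binding read by fluorescence polarization (ex 480, em 540) after another 15 min at room temperature.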

Compound | Potency | activity change, negative = inhibition
Cc1nnc(C[C@@H]2C=C(c3ccc(Cl)cc3)c3ccccc3-n3c(C)nnc32)o1 | inactive | 
NC(N)=N/N=C/c1ccccc1Cl | inactive | 
Cc1c[nH]c2ncnc(N3CCC(CN)(C(=O)Nc4cccc(OC(=O)N(C)C)c4)CC3)c12 | inactive | 
C=C1CC2[C@@]3(C)C=CC(=O)C(C)(C)C3=C(O)C(=O)[C@@]2(C)C2(C(=O)OC)C(=O)C(C)OC(=O)[C@@]12C (some centres undefined) | inactive | 
CCCCCOc1ccc(-c2ccc(-c3ccc(C(=O)N[C@H]4C[C@@H](O)[C@@H](O)NC(=O)[C@@H]5[C@@H](O)[C@@H](C)CN5C(=O)[C@H]([C@@H](C)O)NC(=O)[C@H]([C@H](O)[C@@H](O)c5ccc(O)cc5)NC(=O)[C@@H]5C[C@@H](O)CN5C(=O)[C@H]([C@@H](C)O)NC4=O)cc3)cc2)cc1 ({pTerphenylCO(4''-OnC5H11)}-[Orn(4R-OH,5R-OH)]T[Hyp][hTyr(3S-OH,4S-OH)]T[Pro(3S-OH,4S-Me)]; lactam 1-C) | inactive | 
COc1cc2c(cc1O)C1(Cc3ccc4c(c3C1O)OCO4)[N+](C)([O-])CC2 (centres undefined) | inactive | 
CC(C)S(=O)(=O)NC[C@@H]1CC(c2ccc(N3CCCC3)c(F)c2)=NO1 | inactive | 
C=C1CO[C@@]2(O[C@H]3CC4C5CC=C6C[C@@H](O)C[C@@H](O[C@@H]7OC[C@H](O)[C@H](O[C@@H]8OC[C@@H](O)[C@H](O)[C@H]8O)[C@H]7O[C@@H]7O[C@@H](C)[C@H](OC(C)=O)[C@@H](OC(C)=O)[C@H]7OC(C)=O)[C@]6(C)C5CC[C@]4(C)[C@@H]3[C@@H]2C)[C@@H](O)[C@H]1OC1OC(C)C(O)C(O)C1O (some centres undefined) |  | -5.12% [at 12.4 µM] (inactive)
C1=C/COCc2cc(ccc2OCCN2CCCC2)Nc2nccc(n2)-c2cccc(c2)COC/1 | inactive | 
OC(CC1c2ccccc2-c2cncn21)C1CCCCC1 (centres undefined) | inactive | 
COC(=O)CC[C@@H](C)C1CCC2C3CCC4C[C@H](OC(C)=O)CCC4(C)C3C[C@H](O)C21C (some centres undefined) | inactive | 
COc1cc2c(cc1OC)CN(C(=O)/C=C/c1c(-c3ccccc3)n(C)c3ncccc13)CC2 | inactive | 
C=C[C@@]1(C)CCC2C(=CCC3[C@]2(C)CCC[C@@]3(C)C(=O)O)C1 (some centres undefined) | inactive | 
COc1cc(C(C)C)c(Oc2cnc(N)nc2N)cc1I | inactive | 
O=S(=O)(Nc1cc(Cl)c(Oc2cnc3ccccc3c2)c(Cl)c1)c1ccc(Cl)cc1Cl | inactive | 
Cc1cn(CCN2CCN(c3ccccc3-c3cc(C#N)cc(C(=O)NCCCN4CCCC4)c3)CC2)c2ccccc12 | inactive | 
Cc1ccc(-c2ncc[nH]2)cc1NC(=O)c1ccc(OCc2ccccn2)cc1 | inactive | 
C[C@@H]1C[C@H]2O[C@@]3(O[C@@H]2C(C)(C)O)C(O)[C@@]2(C)C4CCC5C(C)(C)[C@@H](O[C@H]6OC[C@H](O)[C@@H](O)[C@@H]6O)CC[C@@]56C[C@@]46CC[C@]2(C)C13 (some centres undefined) | inactive | 
CC1(C)CN(C(=O)c2ccc(-c3cccc4nc(NC(=O)C5CC5)nn34)cc2)C1 | inactive | 
CC(C)(O)C1Cc2c(ccc(C(=O)CCc3ccccc3)c2O)O1 (centres undefined) | inactive | 

Compound | Potency | activity change, negative = inhibition
CCn1c(-c2nonc2N)nc2c(C#CC(C)(C)O)ncc(OCC3CCCNC3)c21 (centres undefined) | inactive | 
C=C[C@@]12COC(=O)C(=C)[C@@H]1[C@@H](O)[C@H](C(=C)C(=O)OC)[C@@H](O)C2 | inactive | 
COc1ccc(CCc2nc3cc(-c4c(C)noc4C)ccc3n2CC(C)N2CCOCC2)cc1Cl (centres undefined) | inactive | 
COc1ccc(CN2CCN(CCCSc3cc(C(C)(C)C)c(O)c(C(C)(C)C)c3)CC2)c(OC)c1OC | inactive | 
CC1(C)SCCN(S(=O)(=O)c2ccc(Oc3ccncc3)cc2)[C@H]1C(=O)NO | inactive | 
CCOC(=O)[C@@]1(CCCCCCOc2ccc(Cl)cc2)CO1 | inactive | 
Cc1c(OCc2cccc(-c3ccc(C(=O)O)cc3)c2)cc2c(c1C)C(=O)C(C1CCCC1)C2 (centres undefined) | inactive | 
N#Cc1ccnc(Nc2cc(C3CCN(C4COC4)CC3)cc(N3CCC(F)(F)C3)n2)c1 | inactive | 
OC1C=C2C3CN(Cc4cc5c(cc43)OCO5)C2CC1O (centres undefined) | inactive | 
CO[C@H]1C[C@@H]2CC[C@@H](C)[C@@](O)(O2)C(=O)C(=O)N2CCCC[C@H]2C(=O)O[C@H]([C@@H](C)C[C@@H]2CC[C@@H](O)[C@H](OC)C2)CC(=O)[C@H](C)/C=C(\C)[C@@H](O)[C@@H](OC)C(=O)[C@H](C)C[C@H](C)/C=C/C=C/C=C/1C | inactive | 
Nc1nc2c(ncn2C2OC3COP(=O)(O)OC3C2O)c(=O)[nH]1 (centres undefined) | inactive | 
COc1ccc(NC(=O)c2ccc(-c3ccc(C(=N)N)cc3C)cc2)cc1N1CCN(C)CC1 | inactive | 
C=CCc1ccc(OC(C)Cc2ccc(OC)c(OC)c2)c(OC)c1 (centres undefined) | inactive | 
CN(c1ccc(NC(=O)Nc2ccccc2)cc1)S(=O)(=O)c1cnn(-c2ccc(F)cc2)c1 | inactive | 
C=C1C(=O)OC2C=C(C)CC/C=C(\CO)CC(O)C12 (centres undefined) | inactive | 
Nc1nc(NC2CC2)cc(-c2cccc(Cl)c2Cl)n1 | inactive | 
COC(=O)C[C@H]1[C@]2(C)C3=C(C)[C@H](c4ccoc4)C[C@H]3O[C@@H]2[C@H](O)C2[C@](C)(C(=O)OC)C=CC(=O)[C@@]21C (some centres undefined) | inactive | 
C=C1C(=O)OC2/C=C(\C)CC3C=C(CC/C=C(\C)CCC12)C(=O)O3 (centres undefined) | inactive | 
Cc1cc(C)c(S(=O)(=O)n2cc(C)cc2C)c(C)c1 | inactive | 

From PubChem BioAssay (NCATS)
